# Test results published in PubChem BioAssay (Tox21).
# Records with an inconclusive call do not appear. Entries that show only a call come without a potency. Some compounds were tested as several samples or in several runs, with calls that do not always agree. Calls of active or inactive are those of the source. Calls come from the whole dose curve.
# Biological target: Acetylcholinesterase (Homo sapiens) (UniProt P22303)
# Test: Acetylcholinesterase (AChE) small molecule antagonists: fluorescence cell-based qHTS assay (AID 1347398); note: nearly all actives have a fitted effect of over 50% in size
# Details: SH-SY5Y cells; Potency: AChE activity; series mostly up to 115 µM; activity change, negative = inhibition: at the top concentration
# From the text: National Center for Advancing Translational Sciences [NCATS]
# Division of Preclinical Innovation [DPI]
# U.S. Environmental Protection Agency [EPA]
# National Institutes of Environmental Health Sciences [NIEHS]
# National Toxicology Program [NTP]
# U.S. Food and Drug Administration [FDA]
# Acetylcholinesterase (AChE) is the primary cholinesterase in the body that hydrolyzes a key neurotransmitter, acetylcholine. Inhibition of AChE activity can lead to neurotoxicity. Known inhibitors of AChE include organophosphorous pesticides (OP), chemical warfare agents, drugs, and various phytochemicals.
# A homogenous cell-based assay using Amplitetrade mark Fluorimetric Acetylcholinesterase Assay Kit *Green Fluorescence* (AAT Bioquest, Sunnyvale, CA) was used to evaluate the chemicals in the Tox21 10K library that inhibit AChE activity. The assay uses Thiolite Green to quantify the thiocholine produced from the hydrolysis of acetylthiocholine by AChE from the SH-SY5Y cells. AChE can hydrolyze acetylthiocholine to create thiocholine. Thiolite Green is fluorescent when reacting with thiocholine. It has spectral properties similar to those of fluorescein. The fluorescence intensity of Thiolite Green is used to measure AChE activity. Its signal can be easily read by a fluorescence microplate reader at Ex/Em = 490/520 nm.
# Tox21 Assay Protocol Summary:
# For cell-based AChE assay, 2,000 SH-SY5Y cells in 4 uL/well were dispensed into black, clear-bottom 1536-well plates using a Multidrop Combi (Thermo Scientific) dispenser. The assay plates were incubated overnight at 37 C to allow cells to attach to the wells, followed by the transfer of 23 nL compound or DMSO (vehicle control) by a Pintool station (Wako Automation, CA). The plates were incubated for 30 min at 37 C and 5% CO2, followed by the addition of 4 uL of detection cocktail solution (ThioliteGreen, acetylthiocholine) into each well using Flying Reagent Dispenser (Beckman Coulter, CA) and then following 40 min incubation at room temperature. Fluorescent intensity (Ex/Em = 490/520 nm) was measured using an Envision plate reader (PerkinElmer, MA).
# Potency is the fitted concentration of half-maximal effect.
# Chain of Acetylcholinesterase (Homo sapiens) (P22303 whole entry, looked up): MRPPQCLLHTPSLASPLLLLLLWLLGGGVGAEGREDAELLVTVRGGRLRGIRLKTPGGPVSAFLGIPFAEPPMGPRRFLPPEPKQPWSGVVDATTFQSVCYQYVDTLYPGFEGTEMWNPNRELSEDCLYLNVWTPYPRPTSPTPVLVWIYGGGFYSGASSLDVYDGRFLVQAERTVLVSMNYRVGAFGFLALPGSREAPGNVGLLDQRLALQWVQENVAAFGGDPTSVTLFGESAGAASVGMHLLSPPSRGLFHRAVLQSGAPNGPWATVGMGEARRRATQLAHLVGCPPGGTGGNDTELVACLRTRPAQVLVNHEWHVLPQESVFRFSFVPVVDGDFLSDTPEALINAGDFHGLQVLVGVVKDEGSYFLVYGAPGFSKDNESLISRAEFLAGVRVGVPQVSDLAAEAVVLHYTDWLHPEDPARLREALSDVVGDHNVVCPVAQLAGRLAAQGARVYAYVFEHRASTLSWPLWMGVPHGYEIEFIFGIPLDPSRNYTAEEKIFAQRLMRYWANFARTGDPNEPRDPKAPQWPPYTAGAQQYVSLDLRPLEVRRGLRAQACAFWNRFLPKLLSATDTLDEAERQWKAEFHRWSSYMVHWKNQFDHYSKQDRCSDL
SMILES,Potency,"activity change, negative = inhibition"
CCC[CH2][Sn]([Cl])([Cl])[Cl],inactive,
CCCCCCCCCl,,2.21% (inactive)
COCCl,inactive,
CCCC1COC(Cn2cncn2)(c2ccc(Cl)cc2Cl)O1 (stereo not given),inactive,
CC(C)(C)C(O)(CCc1ccc(Cl)cc1)Cn1cncn1 (stereo not given),inactive,
O=c1ccc(=O)[nH][nH]1,inactive,
O=[N+]([O-])c1ccc([As](=O)(O)O)cc1,inactive,
c1ccc2c(c1)Oc1ccccc1O2,inactive,
ClCc1cccnc1,inactive,
c1ccc2c(c1)oc1ccccc12,inactive,
CC1C=[C-]C=C1.[C-]#[O+].[C-]#[O+].[C-]#[O+].[Mn],inactive,
CCCCCOC(=O)c1ccccc1C(=O)OCCCCC,inactive,
CCCN(CCC)N=O,inactive,
CN=C=S,inactive,
O=C(O)c1ccccn1,inactive,
C=C(C)CCl,inactive,
O=C(NC(=O)c1c(F)cccc1F)Nc1cc(Cl)c(OC(F)(F)C(F)C(F)(F)F)cc1Cl (stereo not given),inactive,
CN(C)N=O,inactive,
OCCN(CCO)CCO,inactive,
Cc1ccc(N)cc1N,,-22.5% (inactive)

SMILES,Potency,"activity change, negative = inhibition"
O=C1CCCN1,inactive,
CC(C#N)CCC#N (stereo not given),35.2 µM (active) and inactive,
COC(=O)c1ccccc1N,inactive,
COC(=O)NC(=S)Nc1ccccc1NC(=S)NC(=O)OC,inactive,
CCN(CC)CCO,inactive,
O=c1n(Cl)c(=O)n(Cl)c(=O)n1Cl,inactive,
CCOC(=O)c1ccccc1C(=O)OCC,inactive,
CCCCN(CC)C(=O)SCCC,inactive,
[O-][Cl+2]([O-])O,inactive,
CCC12COCN1COC2,inactive,
Clc1ccc(Cl)cc1,inactive,
Cc1ccc(N)cc1Cl,inactive,
COC(=O)c1ccccc1C(=O)OC,inactive,
Nc1ccc(Oc2ccc(N)cc2)cc1,inactive,
c1ccc(-c2ccccc2)cc1,inactive,
CC(C)C1(C)N=C(c2nc3ccccc3cc2C(=O)O)NC1=O (stereo not given),inactive,
Nc1c(Cl)c(Cl)nc(C(=O)O)c1Cl,inactive,
Cc1[nH]c(=O)n(C(C)(C)C)c(=O)c1Cl,inactive,
C1CN2CCN1CC2,inactive,
O=NN1CCCC1,inactive,
